Laboratory results published in PubChem BioAssay.
Unmarked numbers belong to inactive results. Activity calls are given as the source filed them. How the calls were made is not given here.

target: L-lactate dehydrogenase (Plasmodium falciparum (isolate CDC / Honduras)) (UniProt Q27743); assay: PfLDH activity inhibition – cell lysate, 3D7 strain, counter-screen for P. falciparum growth inhibition project (AID 2304);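 further: 0% = vehicle and 100% = reference inhibitor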; details: P. falciparum 3D7 crude extract, LDH APAD/NBT absorbance; at 2 µM; stronger effect = higher value
Sequence (Q27743 whole entry, looked up): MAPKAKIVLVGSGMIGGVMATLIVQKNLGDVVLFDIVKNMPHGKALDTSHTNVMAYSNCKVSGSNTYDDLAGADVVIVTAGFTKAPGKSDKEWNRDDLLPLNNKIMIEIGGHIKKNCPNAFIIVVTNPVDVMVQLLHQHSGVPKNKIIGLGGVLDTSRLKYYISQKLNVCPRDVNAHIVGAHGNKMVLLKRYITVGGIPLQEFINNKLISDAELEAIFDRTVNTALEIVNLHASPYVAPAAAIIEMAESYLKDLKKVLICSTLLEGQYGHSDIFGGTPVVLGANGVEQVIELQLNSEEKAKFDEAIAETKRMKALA

Row | SMILES | inhibition
1 | CCc1cn2c3c(cc(C(=O)N[C@@H](Cc4cccc(F)c4)[C@H](O)CNC4CCCCC4)cc13)N(C)S(=O)(=O)CC2 | 0%
2 | CC(C)NCc1ccc(-c2ccc(NC(=O)c3ccc(Cl)cc3)cc2)cc1 | 3%
3 | CCc1ccc(NC(=O)c2ccc(CN3CCCN(CC4CCCCC4)CC3)cc2)cc1 | 3%
4 | COc1cccc(CNC(=O)c2cccc(-c3cccc(CN4CCC(N5CCCC5)CC4)c3)n2)c1 | 1%
5 | CN1CCCC(CN2CCN(Cc3ccc(-c4ccc(-c5nc6ccc(F)cc6[nH]5)cc4)cc3)CC2)C1 (stereo not given) | -1%
6 | Nc1ccc(-c2ccc(NC(=O)Nc3cc(C(F)(F)F)ccc3F)cc2)cn1 | -9%
7 | COc1ccc2nc(N3CCNCC3)nc(NCCCc3ccccc3)c2c1 | -3%
8 | O=C(N[C@H]1CCN(Cc2ccc(OCCN3CCCC3)c3ccccc23)C1)c1ccc(Cl)c(Cl)c1 | -1%
9 | Clc1cc(Nc2ncnc3sc(C#Cc4ncc[nH]4)cc23)ccc1OCc1ccccn1 | -3%
10 | CCCOc1c(CCNCCCCNCCc2ccc3ccccc3c2OCCC)ccc2ccccc12 | 7%
11 | CCN(CC)CCNc1c2ccc(Cl)cc2nc2ccc(OC)nc12 | 2%
12 | CCn1c2c(c(=N)c3ccccc31)CCC2 | 8%
13 | CCCNCc1ccc(-c2ccc(CN(CCOC)C(=O)CCCOCc3ccccc3)cc2)nc1 | 2%
14 | CCNc1cc(C(=O)N[C@@H](Cc2ccccc2)[C@H](O)CNC(C)(C)Cc2cccc(OC)c2)cc(N2CCCC2=O)c1 | -8%
15 | CCOc1ccc(C(C)NC(=O)Cc2ccccc2F)cc1OCC (stereo not given) | 6%
16 | CNC(=O)c1cnc(Nc2ccc(N3CCN(C)CC3)cc2)nc1Nc1ccccc1OC | 2%
17 | CN(C)CCOc1ccnc2ccc(NC(=O)Cc3ccc(-c4ccncc4)c4ccccc34)cc12 | -6%
18 | CC1(C)N=C(N)N=C(N)N1c1cc(Cl)c(Cl)cc1Cl | 1%
19 | CN(/N=C/c1ccc(Cl)cc1)c1nc(NCCc2ccc(O)cc2)nc(N2CCNCC2)n1 | 4%
20 | O=C(NCc1ccccc1F)c1ccc(N2CCC(NCc3cccc(-n4cccn4)c3)CC2)cc1 | 4%

Row | SMILES | inhibition
21 | COc1cc(F)c2nccc([C@@H](O)CN3CCC(NCc4cc5c(cc4F)OCCO5)CC3)c2c1 | -1%
22 | CCCCCCCCS(=O)(=O)NCCCC1CCN(CCCCCNC(=O)C=Cc2ccc(Cl)c(Cl)c2)CC1 | 6%
23 | Nc1ccc2[nH]cc(C3CCN(CCC4CCN(C(=O)/C=C/c5ccc(Cl)c(Cl)c5)CC4)CC3)c2n1 | 0%
24 | Cc1ccc(S(=O)(=O)N2CCN(C(=O)c3cc(-c4ccccc4)n[nH]3)CC2)cc1 | -7%
25 | CCCNC[C@@H](O)[C@H](Cc1ccccc1)NC(=O)c1cc(NCC)cc(N2CCCC2=O)c1 | 1%
26 | COc1ccc(C2C(C(=O)Nc3ccc4c(c3)OCO4)c3cc(OC)c(OC)cc3C(=O)N2C)cc1 (stereo not given) | -4%
27 | O=C(Cc1ccc(NC(=O)c2ccc(O)c(-c3ccc(Cl)c(Cl)c3)c2)cc1)NCCN1CCOCC1 | 4%
28 | Cc1csc2nc(-c3ccccn3)nc(Nc3ccc4ncsc4c3)c12 | 3%
29 | CC(=O)Nc1ccc(C2NC(=O)NC(c3ccccc3)=C2c2nc3ccccc3s2)cc1 (stereo not given) | 3%
30 | CS(=O)(=O)CCNCc1nc(-c2ccc3c(Nc4ccc(Cl)cc4F)ccnc3c2)cs1 | 1%
31 | Cc1cccc2[nH]c(-c3cccc(-c4ccc(NC(=O)CN5CCOCC5)cc4)c3)nc12 | 4%
32 | Cc1cc(NN=Cc2ccc(Cl)cc2)c2ccc(F)cc2n1 | -2%
33 | N#CN1CC[C@H](CS(=O)(=O)c2cccc(Br)c2)C1 | -2%
34 | CC(C)(C)Oc1ccc(C[C@@H]2NC3(C(=O)N(Cc4ccc(Cl)c(Cl)c4)c4ccccc43)C3C(=O)N(c4ccc(Br)cc4)C(=O)C32)cc1 (stereo not given in full) | 6%
35 | CN(c1ccc(F)cc1)S(=O)(=O)c1ccc(Cl)c(C(=O)Nc2cccc(C#N)c2)c1 | -4%
36 | Ic1cc(Nc2ncnc3ccsc23)ccc1OCc1ccccc1 | 4%
37 | Cc1cc(NC(=O)Nc2ccc3nc(C)oc3c2)c2cc(Cl)ccc2n1 | -2%
38 | Cc1ccc(N2C(N)=NC(N)=NC2c2ccccc2)cc1 (stereo not given) | -1%
39 | Cc1cc(-c2cccc3c(C(=O)N4CCc5cc6nccc(N7CCCN(C)CC7)c6cc54)cccc23)cc(C)n1 | 6%
40 | O=S(=O)(Nc1cc2c(cc1O)CCNCC2)c1ccc(-c2ccc(Cl)cc2)cc1 | 3%

tested on: not listed separately; assay: inhibition of 3D7 malaria parasite growth – strain 3D7 (AID 2306);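 further: 0% = DMSO wells and 100% = chloroquine plus artemisinin control wells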; details: P. falciparum 3D7 erythrocytic growth, LDH absorbance, 72 h; at 2 µM; stronger effect = higher value

Row | SMILES | growth inhibition
41 | CCc1cn2c3c(cc(C(=O)N[C@@H](Cc4cccc(F)c4)[C@H](O)CNC4CCCCC4)cc13)N(C)S(=O)(=O)CC2 | 99% (active)
42 | CC(C)NCc1ccc(-c2ccc(NC(=O)c3ccc(Cl)cc3)cc2)cc1 | 90% (active)
43 | CCc1ccc(NC(=O)c2ccc(CN3CCCN(CC4CCCCC4)CC3)cc2)cc1 | 96% (active)
44 | COc1cccc(CNC(=O)c2cccc(-c3cccc(CN4CCC(N5CCCC5)CC4)c3)n2)c1 | 100% (active)
45 | CN1CCCC(CN2CCN(Cc3ccc(-c4ccc(-c5nc6ccc(F)cc6[nH]5)cc4)cc3)CC2)C1 (stereo not given) | 100% (active)
46 | Nc1ccc(-c2ccc(NC(=O)Nc3cc(C(F)(F)F)ccc3F)cc2)cn1 | 99% (active)
47 | COc1ccc2nc(N3CCNCC3)nc(NCCCc3ccccc3)c2c1 | 100% (active)
48 | O=C(N[C@H]1CCN(Cc2ccc(OCCN3CCCC3)c3ccccc23)C1)c1ccc(Cl)c(Cl)c1 | 100% (active)
49 | Clc1cc(Nc2ncnc3sc(C#Cc4ncc[nH]4)cc23)ccc1OCc1ccccn1 | 101% (active)
50 | CCCOc1c(CCNCCCCNCCc2ccc3ccccc3c2OCCC)ccc2ccccc12 | 100% (active)
51 | CCN(CC)CCNc1c2ccc(Cl)cc2nc2ccc(OC)nc12 | 100% (active)
52 | CCn1c2c(c(=N)c3ccccc31)CCC2 | 83% (active)
53 | CCCNCc1ccc(-c2ccc(CN(CCOC)C(=O)CCCOCc3ccccc3)cc2)nc1 | 93% (active)
54 | CCNc1cc(C(=O)N[C@@H](Cc2ccccc2)[C@H](O)CNC(C)(C)Cc2cccc(OC)c2)cc(N2CCCC2=O)c1 | 99% (active)
55 | CCOc1ccc(C(C)NC(=O)Cc2ccccc2F)cc1OCC (stereo not given) | 96% (active)
56 | CNC(=O)c1cnc(Nc2ccc(N3CCN(C)CC3)cc2)nc1Nc1ccccc1OC | 100% (active)
57 | CN(C)CCOc1ccnc2ccc(NC(=O)Cc3ccc(-c4ccncc4)c4ccccc34)cc12 | 100% (active)
58 | CC1(C)N=C(N)N=C(N)N1c1cc(Cl)c(Cl)cc1Cl | 95% (active)
59 | CN(/N=C/c1ccc(Cl)cc1)c1nc(NCCc2ccc(O)cc2)nc(N2CCNCC2)n1 | 101% (active)
60 | O=C(NCc1ccccc1F)c1ccc(N2CCC(NCc3cccc(-n4cccn4)c3)CC2)cc1 | 89% (active)

Row | SMILES | growth inhibition
61 | COc1cc(F)c2nccc([C@@H](O)CN3CCC(NCc4cc5c(cc4F)OCCO5)CC3)c2c1 | 99% (active)
62 | CCCCCCCCS(=O)(=O)NCCCC1CCN(CCCCCNC(=O)C=Cc2ccc(Cl)c(Cl)c2)CC1 | 91% (active)
63 | Nc1ccc2[nH]cc(C3CCN(CCC4CCN(C(=O)/C=C/c5ccc(Cl)c(Cl)c5)CC4)CC3)c2n1 | 100% (active)
64 | Cc1ccc(S(=O)(=O)N2CCN(C(=O)c3cc(-c4ccccc4)n[nH]3)CC2)cc1 | 91% (active)
65 | CCCNC[C@@H](O)[C@H](Cc1ccccc1)NC(=O)c1cc(NCC)cc(N2CCCC2=O)c1 | 100% (active)
66 | COc1ccc(C2C(C(=O)Nc3ccc4c(c3)OCO4)c3cc(OC)c(OC)cc3C(=O)N2C)cc1 (stereo not given) | 89% (active)
67 | O=C(Cc1ccc(NC(=O)c2ccc(O)c(-c3ccc(Cl)c(Cl)c3)c2)cc1)NCCN1CCOCC1 | 94% (active)
68 | Cc1csc2nc(-c3ccccn3)nc(Nc3ccc4ncsc4c3)c12 | 85% (active)
69 | CC(=O)Nc1ccc(C2NC(=O)NC(c3ccccc3)=C2c2nc3ccccc3s2)cc1 (stereo not given) | 93% (active)
70 | CS(=O)(=O)CCNCc1nc(-c2ccc3c(Nc4ccc(Cl)cc4F)ccnc3c2)cs1 | 88% (active)
71 | Cc1cccc2[nH]c(-c3cccc(-c4ccc(NC(=O)CN5CCOCC5)cc4)c3)nc12 | 94% (active)
72 | Cc1cc(NN=Cc2ccc(Cl)cc2)c2ccc(F)cc2n1 | 100% (active)
73 | N#CN1CC[C@H](CS(=O)(=O)c2cccc(Br)c2)C1 | 88% (active)
74 | CC(C)(C)Oc1ccc(C[C@@H]2NC3(C(=O)N(Cc4ccc(Cl)c(Cl)c4)c4ccccc43)C3C(=O)N(c4ccc(Br)cc4)C(=O)C32)cc1 (stereo not given in full) | 86% (active)
75 | CN(c1ccc(F)cc1)S(=O)(=O)c1ccc(Cl)c(C(=O)Nc2cccc(C#N)c2)c1 | 95% (active)
76 | Ic1cc(Nc2ncnc3ccsc23)ccc1OCc1ccccc1 | 101% (active)
77 | Cc1cc(NC(=O)Nc2ccc3nc(C)oc3c2)c2cc(Cl)ccc2n1 | 100% (active)
78 | Cc1ccc(N2C(N)=NC(N)=NC2c2ccccc2)cc1 (stereo not given) | 94% (active)
79 | Cc1cc(-c2cccc3c(C(=O)N4CCc5cc6nccc(N7CCCN(C)CC7)c6cc54)cccc23)cc(C)n1 | 100% (active)
80 | O=S(=O)(Nc1cc2c(cc1O)CCNCC2)c1ccc(-c2ccc(Cl)cc2)cc1 | 99% (active)
